This is part of a sample that, as a whole, favours compounds with a hit. Of some 83,000 tested, about 20% had one in any assay.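 Percent growth is the endpoint: 0 to 100 indicates growth inhibition (40 means 60% inhibition), 0 means no net growth, and negative values indicate cell death.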 A number with no mark means an inactive call. Active and inactive are the calls of the source. Rule for the calls: active = growth percent below 10; inactive = the rest.
System: MDA-MB-468 breast
Experiment: NCI-60 one-dose screen, 48 h (100 = growth as untreated, 0 = no growth, -100 = all killed)
Conditions: 10 µM unless noted

SMILES	growth
COc1ccc(/C=C2\CCCC3=C2N=C2SC=NN2C3c2ccc(OC)c(OC)c2)cc1OC (stereo not given)	14.5%
C=C1C(=O)O[C@H]2[C@H]1CC/C(CNC(=O)Cc1c[nH]c3ccccc13)=C\CC[C@@]1(C)O[C@@H]21	-79.9% (active)
C=C(C(=O)c1ccccc1)C(NC(C)(C)C)c1ccccc1 (stereo not given)	-37.3% (active)
COc1ccc(-c2cc(C(=O)N=Nc3c(O)[nH]c4ccccc34)c3ccccc3n2)cc1OC	92.3%
N#Cc1c(-c2cccs2)cc(-c2cnccn2)nc1SCC(=O)N/N=C/c1ccccc1	9.18% (active)

— PubChem BioAssay (NCI)
